This note sets out measurements from PubChem BioAssay AID488838 (National Center for Advancing Translational Sciences (NCATS), 2010).

Molecules are shown by their SMILES. Results filed as inconclusive are left out. Calls of active or inactive are those of the source. The call rests on the fitted dose curve; in most records, active means well fitted inhibition curve with a large enough effect; inconclusive means small, poorly fitted or top-dose-only effect; inactive means flat fitted curve, though single readings scatter.

The target in this experiment is Luciferin 4-monooxygenase (Photinus pyralis) (UniProt P08659). Put plainly: Counterscreen Assay for Enhancers of SMN2 Splice Variant Expression: Interaction with Luciferase Reporter for Further Probe SAR. The note with it: purified firefly luciferase, luminescence, 5 min; series mostly up to 57.5 µM. The text has this: NIH Chemical Genomics Center [NCGC] NIH Molecular Libraries Probe Production centers Network [MLPCN] MLPCN Grant: R03 MH084179-01 Assay Submitter (PI): Elliot Androphy NCGC Assay Overview: Spinal muscular atrophy (SMA) is caused by insufficient levels of the survival motor neuron protein SMN. The SMN locus on chromosome 5q13 contains two inverted copies of SMN called SMN1 and SMN2 which are 99% identical at the amino acid level. SMN1 is a fully functional protein and SMN2 skips exon 7 90% of the time. Skipping of exon 7 produces non-functional protein product. 10% of the SMN2 protein includes exon 7 and is fully functional. In the SMA disease state, mutations in the SMN1 locus are the cause of the disease state. Because only 10% of SMN2 is of the fully functional form, it is not sufficient to overcome the deficiency produced by the loss of the SMN1 product. A therapy that either increases the amount of SMN2 product made increases the inclusion of exon 7 has been proposed for the treatment of SMA. We have designed an assay to identify small molecules that can increase the amount of functional SMN2 product by appending a luciferase reporter gene after the native SMN2 gene, such that inclusion of exon 7 in the expressed product places the luciferase sequence in frame, thus generating functional luciferase enzyme. One potential source of false positives in the primary screening assay is stabilization of the reporter luciferase via direct binding. This assay attempts to identify such compounds by screening directly for luciferase activity in the absence of the cellular system.
Chain of Luciferin 4-monooxygenase (Photinus pyralis) (P08659 whole entry, looked up, canonical isoform): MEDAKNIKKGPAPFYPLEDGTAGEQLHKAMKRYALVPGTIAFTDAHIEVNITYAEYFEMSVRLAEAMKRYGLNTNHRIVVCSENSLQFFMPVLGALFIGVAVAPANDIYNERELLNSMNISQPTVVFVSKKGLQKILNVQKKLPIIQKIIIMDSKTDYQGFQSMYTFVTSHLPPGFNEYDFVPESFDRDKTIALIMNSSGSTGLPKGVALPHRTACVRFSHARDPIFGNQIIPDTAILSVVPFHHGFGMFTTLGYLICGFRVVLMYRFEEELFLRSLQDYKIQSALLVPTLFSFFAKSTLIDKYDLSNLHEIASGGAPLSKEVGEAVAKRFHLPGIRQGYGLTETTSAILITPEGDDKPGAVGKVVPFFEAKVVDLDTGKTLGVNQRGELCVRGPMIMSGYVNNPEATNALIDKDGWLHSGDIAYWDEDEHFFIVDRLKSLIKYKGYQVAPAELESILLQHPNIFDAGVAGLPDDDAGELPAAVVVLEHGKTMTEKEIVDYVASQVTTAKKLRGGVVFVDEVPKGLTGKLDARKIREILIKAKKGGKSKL
NCGC Assay Protocol Summary: The primary screen utilizes a luciferase reporter gene assay, combining the promoter and splicing based cassettes in tandem with the major portion of the native SMN1 cDNA, and then transfected into HEK293 cells. Compounds that modulate luciferase signal presumably modulate expression of […]. In this assay, we utilize purified firefly luciferase in lieu of a cellular reporter to identify compounds interacting directly with luciferase in the primary screen. Sequence, Parameter, Value, Description (1) Reagent, 2.5 uL, Enzyme in buffer (note A) (2) Compound, 23 nL, From stock solutions (3) Time, 5 minutes, Room temp (4) Reagent#2.5 ul, Luciferase detection reagent (note B) (5) Detector, 1 sec integrate, Luminescent read on Viewlux (note C) Sigma enzyme (1 mg) considered to be MW 61,000 diluted in 357 ul assay buffer to 50 uM stock. A - Enzyme and buffer consists of 50 mM Tris-acetate pH 7.6, 10 mM Mg acetate 0.05% BSA, 0.01% Tween and 5 nM firefly luciferase B - Detection reagent = britelite plus diluted 1:10 in PBS C - Viewlux settings were 1 second integration medium sensitivity Keywords: Spinal muscular atrophy, SMA, SMN2, high throughput screening, MLSMR, MLPCN, NIH Roadmap, qHTS and NCGC
On to `O=C(Nc1ccccc1)C1CCN(c2ncc(-c3ccc4c(c3)OCCCO4)s2)CC1`, for which the Potency is 4.01 µM (active). With `CCOC(=O)C1CCN(c2ncc(-c3ccc4c(c3)OCCCO4)s2)CC1`, the Potency is 8 µM (active). For `N#Cc1ccc(-c2csc(N3CCC(C(N)=O)CC3)n2)cc1` the value was “inactive”. Take `NC(=O)C1CCN(c2nc(-c3ccc4c(c3)OCCCO4)cs2)CC1`: the Potency was 0.897 µM (active). On to `NC(=O)C1CCN(c2nc(-c3ccc(OC(F)(F)F)cc3)cs2)CC1`, for which the Potency entry is “inactive”.

For `Cc1ccc(-c2nnc(N3CCC(C(N)=O)CC3)s2)cc1`, the Potency was 16 µM (active). With `NC(=O)C1CCN(c2nccc(Cl)n2)CC1`, the Potency result is “inactive”. Take `NC(=O)C1CCN(c2nnc(-c3ccc4c(c3)OCCCO4)s2)CC1`: the Potency was 3.57 µM (active).

Take `O=C(c1ccccc1)N1CCN(c2nc(-c3ccc(Br)cc3)cs2)CC1`: the Potency entry is “inactive”. For `CN(C)c1cccc(-c2cnc(N3CCC(c4ncc[nH]4)CC3)s2)c1` the value was 20.1 µM (active); for `NC(=O)C1CCN(c2ncc(Br)s2)CC1`, “inactive”; for `NC(=O)C1CCN(c2ncc(-c3ccc4c(c3)OC(F)(F)O4)s2)CC1`, 16 µM (active). In the case of `CN(C)c1ccc(-c2csc(N3CCC(C(N)=O)CC3)n2)cc1`, the Potency result was “inactive”. For the compound `CN(C)c1cccc(-c2cc(N3CCC(C(N)=O)CC3)ncn2)c1`, the Potency entry was “inactive”. Turning to `COc1cc(-c2csc(N3CCC(C(N)=O)CC3)n2)cc(OC)c1OC`, the Potency result was “inactive”. As to `O=C(O)C1CCN(c2ncc(-c3ccc4c(c3)OCCCO4)s2)CC1`, the Potency is 0.005 µM (active). Turning to `COc1cccc(-c2csc(N3CCC(C(N)=O)CC3)n2)c1`, the Potency was 25.3 µM (active). Regarding `Cc1cnc(N2CCC(C(N)=O)CC2)nc1-c1cccc(N(C)C)c1`, the Potency result is “inactive”. `Brc1ccc(-c2csc(N3CCC(c4nn[nH]n4)CC3)n2)cc1`: the Potency is 16 µM (active). Under `O=C(O)C1CCN(c2nc(-c3ccc(Br)cc3)cs2)CC1` stands 1.42 µM (active). With `CN(C)c1cccc(-c2nccc(N3CCC(C(N)=O)CC3)n2)c1`, the Potency entry was “inactive”.

As for `NC(=O)C1CCN(c2nccc(-c3ccc(Br)cc3)n2)CC1`, the Potency is 25.3 µM (active).
